The results in this text go back to PubChem BioAssay (Tox21).

A short description of experiment [1]: qHTS assay to identify small molecule antagonists of the vitamin D receptor (VDR) signaling pathway - cell viability counter screen (AID 743225). Also: nearly all actives have a fitted effect of over 50% in size. The gist of the method:
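VDR-bla HEK 293T cells, 4 h pre-incubation at 37C, then compound plus 1-alpha,25-dihydroxyvitamin D3 (3 nM final) for 16 h. After the beta-lactamase FRET read, CellTiter-Glo was added to the same wells; luminescence after 30 min at room temperature.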
(qHTS replaces the single test concentration by a dilution series.)

A short description of experiment [2]: qHTS assay to identify small molecule agonists of the NFkB signaling pathway - cell viability counter screen (AID 1159515; calls by dose curve; also: series mostly up to about 61 µM; nearly all actives have a fitted effect of over 55% in size). In short, it runs like this:
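Plate 2,000 NFkB-bla ME-180 cells/well; incubate overnight. Add compounds, 5 hr at 37 C. Add FRET substrate, 1.5 hr RT. Add CellTiter-Glo, 30 min RT; read luminescence.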

A short description of experiment [3]: qHTS assay to identify small molecule agonists of the endoplasmic reticulum stress response signaling pathway (AID 1159516; active = well fitted activation curve with a large enough effect in the signal ratio in the repeat runs, not every such curve was filed as active; the % refers to the signal ratio). The gist of the method:
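Beta-lactamase expression from the ER stress response element in HeLa reporter cells is quantified with the LiveBLAzer B/G FRET substrate, read at 405 nm excitation after 2 hr at room temperature, following 5 hr compound treatment at 37 C.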

Experiment [4] in a line: qHTS assay to identify small molecule agonists of the endoplasmic reticulum stress response signaling pathway - cell viability counter screen (AID 1159517; calls by dose curve; also: series mostly up to about 61 µM; nearly all actives have a fitted effect of over 50% in size). The gist of the method: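 Cytotoxicity of test compounds toward ESRE-bla HeLa cells was assessed after 5 hr exposure. The luminescent CellTiter-Glo signal was measured 30 min after reagent addition.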
Experiment [5] can be described thus: qHTS assay to identify small molecule antagonists of the retinoid-related orphan receptor gamma (ROR-gamma) signaling pathway - cell viability counter screen (AID 1159520). Also: nearly all actives have a fitted effect of over 50% in size. The gist of the method:
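Tet-on ROR gamma CHO cells (1,000/well) were plated 4 hr, given compounds in DMSO for 2 hr at 37 C, then induced with 1 uM final doxycycline for 16 hr. Viability was read as ATP by CellTiter-Glo luminescence after 30 min.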

In experiment [6] the target is Nuclear receptor ROR-gamma (Homo sapiens) (UniProt P51449). Nature of the experiment: qHTS assay to identify small molecule antagonists of the retinoid-related orphan receptor gamma (ROR-gamma) signaling pathway (AID 1159521;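 also: CHO cells with doxycycline inducible ROR-gamma driving an RORE luciferase reporter; top concentration of the series differs between compounds; nearly all actives have a fitted effect of over 50% in size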). In short, it runs like this:
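Tet-on RORγ CHO cells carrying a ROR response element–luciferase reporter were pretreated with compounds for 2 h, then induced with 1 uM (final) doxycycline hyclate for 16 h at 37 C. Antagonism was read as decreased ONE-Glo luminescence.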

The nature of experiment [7]: qHTS assay to identify small molecule agonists of the AP-1 signaling pathway - cell viability counter screen (AID 1159525; calls by dose curve; also: nearly all actives have a fitted effect of over 55% in size). The gist of the method: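 Each titration point was normalised to DMSO and tetra n-octyl ammonium bromide controls. The read was Cell Titer Glo luminescence after 30 min at RT, following 5 h compound exposure of ME-180 AP-1-bla cells at 37 °C.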

Experiment [8] is described as follows: qHTS assay to identify small molecule agonists of the AP-1 signaling pathway (AID 1159526; calls by dose curve).
Experiment [9] addresses Retinoic acid receptor RXR-alpha (Homo sapiens) (UniProt P19793). Nature of the experiment: qHTS assay to identify small molecule agonists of the RXR signaling pathway (AID 1159527; calls by dose curve; also: nearly all actives have a fitted effect of over 35% in size; also: potency is read from the fitted curve at half-maximal effect). In short, it runs like this:
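GeneBLAzer RXR-alpha-UAS-bla HEK 293T cells in medium with 2% charcoal-stripped FBS, pre-incubated 5 hr at 37 C, then exposed to compounds 16 hr. Beta-lactamase reporter read by FRET substrate, 2 hr room temperature, 460/530 nm emission.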

Experiment [10] in a line: qHTS assay to identify small molecule agonists of the RXR signaling pathway - cell viability counter screen (AID 1159529). The gist of the method:
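RXR-alpha-UAS-bla HEK 293T cells in medium with 2% charcoal-stripped FBS were preincubated 5 hr, then exposed to compounds for 16 hr at 37 C. Viability was read as CellTiter-Glo luminescence after 30 min at room temperature.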

A short description of experiment [11]: qHTS assay to identify small molecule antagonists of the retinoid acid receptor (RAR) signaling pathway - cell viability counter screen (AID 1159551). Also: nearly all actives have a fitted effect of over 35% in size. In short, it runs like this: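 Viability of C3RL4 cells is quantified from ATP by luminescence after 6 h treatment at 37 C with compounds and 1 uM retinol.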
Experiment [12] can be described thus: qHTS assay to identify small molecule agonists of the retinoic acid receptor (RAR) signaling pathway (AID 1159553). The gist of the method:
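Compounds dissolved in DMSO were pinned onto C3RL4 cells seeded the previous day, and plates were held 6 hr at 37 C. RARE-driven luciferase output was then read by luminescence.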

Experiment [13] concerns the target Luciferin 4-monooxygenase (Photinus pyralis) (UniProt P08659). Kind of experiment: qHTS assay to identify small molecule inhibitors of firefly luciferase (AID 1224835). Also: series mostly up to about 120 µM; nearly all actives have a fitted effect of over 25% in size. The gist of the method: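 Quantitative HTS format; KM concentrations of both substrates. Purified P. pyralis FLuc activity quantified from luminescence images.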
Experiment [14] in a line: qHTS assay to identify small molecule agonists of the constitutive androstane receptor (CAR) signaling pathway - cell viability counter screen (AID 1224836). Also: series mostly up to about 92 µM; nearly all actives have a fitted effect of over 45% in size. In short, it runs like this:
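HepG2 cells stably carrying hCAR and a CYP2B6-2.2kb reporter were plated 4 h, then given compounds at 15 concentrations plus PK11195 (final 0.75 uM). After 23 h at 37 C, viability was read by CellTiter-Fluor fluorescence.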

The nature of experiment [15]: qHTS assay to identify small molecule antagonists of the constitutive androstane receptor (CAR) signaling pathway - cell viability counter screen (AID 1224837). Also: series mostly up to about 92 µM; nearly all actives have a fitted effect of over 45% in size. In short, it runs like this: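 In quantitative HTS format, compounds at 15 concentrations were applied to HepG2 cells double-transfected with hCAR and CYP2B6-2.2kb under 50 nM CITCO stimulation; live-cell protease activity was read after 23 hr via CellTiter-Fluor.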

Experiment [16] deals with Nuclear receptor subfamily 1 group I member 3 (Homo sapiens) (UniProt Q14994). Nature of the experiment: qHTS assay to identify small molecule antagonists of the constitutive androstane receptor (CAR) signaling pathway (AID 1224838). Also: nearly all actives have a fitted effect of over 40% in size. The gist of the method: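 CITCO-stimulated (50 nM final) HepG2 cells stably transfected with hCAR and CYP2B6-2.2kb luciferase were exposed to compounds at 15 concentrations for 24 h at 37 C/5% CO2. A luciferase reagent was added and luminescence recorded after 30 min.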

Experiment [17] has the same target. Nature of the experiment: qHTS assay to identify small molecule agonists of the constitutive androstane receptor (CAR) signaling pathway (AID 1224839).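 Also: HepG2 cells stably carrying human CAR and a CYP2B6 luciferase reporter; series mostly up to about 92 µM; nearly all actives have a fitted effect of over 15% in size.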 In short, it runs like this:
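HepG2 cells stably expressing hCAR and a CYP2B6-2.2kb luciferase reporter were treated with compounds at 15 concentrations plus 0.75 uM PK11195 (final) for 24 h at 37 C; luminescence was read after ONE-Glo addition.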

The nature of experiment [18]: qHTS assay to identify small molecule antagonists of the estrogen related receptor signaling pathway with the pleiotropic PPARgamma coactivator (PGC) from Tox21 10K library - cell viability counter screen (AID 1224840; active = well fitted cell-killing curve with a large enough effect in the repeat runs, not every such curve was filed as active; also: nearly all actives have a fitted effect of over 40% in size). In short, it runs like this:
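Viability counter screen, PGC/ERR cells: 17.5 h compound exposure at 37 C, CellTiter-Fluor fluorescence endpoint.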

Experiment [19] in a line: qHTS assay to identify small molecule antagonists of the retinoic acid receptor (RAR) signaling pathway (AID 1159552; also: nearly all actives have a fitted effect of over 50% in size). The gist of the method:
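RARE-luc C3RL4 cells; cpds + 1 uM (final) retinol, 6 hr, 37 C/5% CO2; luciferase reagent, 30 min RT, luminescence readout. Inhibitors of retinol-driven signal scored.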

Experiment [20] can be described thus: qHTS assay to identify small molecule antagonists of the estrogen related receptor (ERR) signaling pathway from Tox21 library - cell viability counter screen (AID 1224834). Also: nearly all actives have a fitted effect of over 30% in size. In short, it runs like this:
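In this quantitative HTS format, ERR cells receive compounds in DMSO and are incubated for 17.5 h at 37 C. Live-cell protease activity is then detected with CellTiter-Fluor.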

Structures are written as SMILES. Inconclusive results are not listed. Unmarked numbers belong to inactive results. Active and inactive are the calls of the source. Unless noted, calls follow the shape of the dose curve; as a rule, active = well fitted curve in the direction sought with a large enough effect in the repeat runs; inconclusive = weak or mixed curves; inactive = no such curve, though single readings can be large; an effect the other way counts as inactive or inconclusive.

Sequence of Retinoic acid receptor RXR-alpha (Homo sapiens) (P19793 whole entry, looked up): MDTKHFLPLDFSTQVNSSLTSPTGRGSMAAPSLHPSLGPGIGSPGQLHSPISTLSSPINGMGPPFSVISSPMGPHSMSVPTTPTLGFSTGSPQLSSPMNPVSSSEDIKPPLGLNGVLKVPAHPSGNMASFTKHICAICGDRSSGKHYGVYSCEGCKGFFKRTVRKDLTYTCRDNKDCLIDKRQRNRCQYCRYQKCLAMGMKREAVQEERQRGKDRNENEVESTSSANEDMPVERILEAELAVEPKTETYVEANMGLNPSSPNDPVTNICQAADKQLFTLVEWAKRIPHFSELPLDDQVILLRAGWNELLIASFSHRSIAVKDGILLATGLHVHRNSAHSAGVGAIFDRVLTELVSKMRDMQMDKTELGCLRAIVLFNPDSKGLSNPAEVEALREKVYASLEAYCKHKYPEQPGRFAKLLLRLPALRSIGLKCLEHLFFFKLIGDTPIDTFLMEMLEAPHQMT
Sequence of Luciferin 4-monooxygenase (Photinus pyralis) (P08659 whole entry, looked up): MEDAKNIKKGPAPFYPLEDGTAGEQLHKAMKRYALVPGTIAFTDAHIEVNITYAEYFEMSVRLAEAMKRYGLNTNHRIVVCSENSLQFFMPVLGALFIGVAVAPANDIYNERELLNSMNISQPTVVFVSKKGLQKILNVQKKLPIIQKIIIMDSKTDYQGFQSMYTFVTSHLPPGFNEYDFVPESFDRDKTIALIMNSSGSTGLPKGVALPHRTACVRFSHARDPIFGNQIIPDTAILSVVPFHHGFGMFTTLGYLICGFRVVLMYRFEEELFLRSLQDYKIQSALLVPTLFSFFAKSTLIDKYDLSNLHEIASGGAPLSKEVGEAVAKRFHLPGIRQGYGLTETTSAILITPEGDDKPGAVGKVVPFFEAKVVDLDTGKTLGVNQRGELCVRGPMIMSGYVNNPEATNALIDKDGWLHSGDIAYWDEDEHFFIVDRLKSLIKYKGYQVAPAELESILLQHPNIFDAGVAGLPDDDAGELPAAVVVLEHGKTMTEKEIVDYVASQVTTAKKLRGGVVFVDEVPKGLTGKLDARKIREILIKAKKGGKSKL
Sequence of Nuclear receptor subfamily 1 group I member 3 (Homo sapiens) (Q14994 whole entry, looked up): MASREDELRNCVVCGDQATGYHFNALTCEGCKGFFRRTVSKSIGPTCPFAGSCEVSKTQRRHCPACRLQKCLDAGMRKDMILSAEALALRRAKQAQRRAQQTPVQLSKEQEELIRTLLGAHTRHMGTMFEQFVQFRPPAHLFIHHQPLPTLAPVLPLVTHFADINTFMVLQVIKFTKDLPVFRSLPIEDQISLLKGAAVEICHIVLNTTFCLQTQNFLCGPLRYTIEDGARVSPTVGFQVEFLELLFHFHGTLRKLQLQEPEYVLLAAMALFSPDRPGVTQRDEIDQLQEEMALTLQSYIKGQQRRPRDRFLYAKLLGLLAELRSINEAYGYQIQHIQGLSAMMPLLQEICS

On to `C=CCOC(=O)CCCCCCCC`, for which the molecule was called inactive in [1], in experiment [2], in experiment [4], in experiment [5], in [6] and in [7]. Also, the call in experiment [11], in experiment [14], in [15], in [16] and in [18] was inactive. Also, the Potency entry in experiment [3], in [8], in experiment [10], in experiment [12], in experiment [13] and in experiment [17] was “inactive” in each case. In experiment [9], the Potency is 17.5 µM (active).

Take `CO/N=C(\C(=O)O)c1csc(NC(=O)CCl)n1`: the molecule was classed as inactive in experiment [1], in experiment [2], in [4], in experiment [5], in experiment [6] and in [7]. Moreover, the molecule was called inactive in experiment [11], in experiment [19], in [20], in experiment [14], in [15] and in experiment [16]. Also, in experiment [18], the molecule was called inactive. Further, the Potency entry in experiment [3], in experiment [8], in [9], in experiment [12], in experiment [13] and in experiment [17] was “inactive” throughout.

For `CC1(C)S[C@@H]2[C@H](NC(=O)Cc3ccccc3)C(=O)N2[C@H]1C(=O)O` (tested in a mixture with another compound), the molecule was classed as inactive in experiment [1], in experiment [2], in experiment [5], in experiment [6], in experiment [7] and in [11]. For the same molecule, the call in experiment [19], in experiment [20], in experiment [14], in experiment [15] and in experiment [16] was inactive. In addition, the Potency entry in [3], in experiment [8], in [9], in experiment [10], in [12] and in experiment [13] was “inactive” in each case.

Turning to `COC(=O)c1cc(Cl)c(NC(C)=O)cc1OC`, the result in [1], in experiment [2], in [5], in experiment [6], in experiment [7] and in experiment [11] was inactive. In addition, the call in [19], in experiment [20], in experiment [14], in [15], in experiment [16] and in [18] was inactive. Besides, the Potency result in [3], in [8], in experiment [9], in experiment [10], in [12] and in experiment [13] was “inactive” in each case. Besides, in experiment [17], the Potency entry was “inactive”.

For `COC(=O)c1ccccc1Cl`, the molecule was classed as inactive in experiment [1], in experiment [2], in experiment [5], in experiment [6], in experiment [7] and in experiment [11]. In addition, the call in [20], in experiment [14], in experiment [15] and in [16] was inactive. Besides, the Potency entry in experiment [3], in [8], in experiment [9], in [10], in experiment [12] and in [13] was “inactive” in each case. The Potency entry in experiment [17] is “inactive”.

As to `CC(=O)Nc1ccc(S(=O)(=O)Nc2cc(C)on2)cc1`, the molecule was called inactive in experiment [1], in experiment [2], in experiment [5], in experiment [6], in [7] and in experiment [11]. Moreover, the molecule was called inactive in experiment [19], in experiment [20], in experiment [14], in experiment [15] and in [18]. In addition, the Potency result in [3], in experiment [8], in experiment [9], in [10], in experiment [12] and in experiment [13] was “inactive” throughout.

`CCCCCCC(O)CO` (stereo unspecified): the molecule was classed as inactive in experiment [1], in experiment [2], in experiment [5], in experiment [6], in experiment [7] and in experiment [11]. The call in experiment [19], in [20], in [14], in experiment [15], in experiment [16] and in experiment [18] was inactive. The Potency result in experiment [3], in [8], in experiment [10], in experiment [12], in [13] and in experiment [17] was “inactive” each time. For the same molecule, the Potency in [9] was 12.3 µM (active).
